Assay outcomes deposited in PubChem by National Center for Advancing Translational Sciences (NCATS).
Nrf2 activator: activates Nrf2 signaling. AREc32 ARE-luciferase reporter (MCF7-derived line), luminescence, 24 h. Potency, µM (titrated, usually from 46.1 µM), without a hit: top-dose activation, hits mostly activators. actives 0.31% (n = 410,000); also: potency is read from the fitted curve at half-maximal effect; % of control where 0% means no effect; nearly all actives have a fitted effect of over 65% in size
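For detection, Steady-Glo was added and plates sat 30 min at RT; before that, AREc32_Fluc cells grown overnight in OPTI-MEM/5% FBS had been treated with 23 nL compound for 24 hr at 37 deg C.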
Apoferritin bind: binds horse apoferritin like a general anesthetic. P02791. apoferritin/1-aminoanthracene competitive binding, fluorescence. Potency, µM (doses to about 77.5 µM), inactives show at the highest dose activity change, negative = displacement, hits mostly inhibitors. AID 485281. actives 0.074% (n = 350,000); also: potency is read from the fitted curve at half-maximal effect; % is scaled to controls: 0 for no effect and ±100 for the full control effect; nearly all actives have a fitted effect of over 20% in size
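Concentration-response curves derived by four-parameter Hill fitting of normalized fluorescence, where compounds displaced 1-AMA from 10 uM horse apoferritin following a brief 10 min room-temperature incubation; propofol titration acted as positive control.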
Giardia killer: kills Giardia lamblia; Giardia lamblia trophozoite viability; activity change, % at 7.66 µM, hits read low; actives 0.15% (n = 340,000); AID 540267; in the data active = activity change below about -80%; inconclusive = between about -30% and that limit;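 also: parasites exposed to compound for two days anaerobically before the ATP read; % is scaled to controls: 0 for no effect and ±100 for the full control effect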
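Viability, read as ATP luminescence: trophozoites at 100 cells/well, compound added, 48 hrs anaerobic at 37 deg C, then 15-30 min room-temperature development before reading.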
IDH1 R132H inh: human IDH1 R132H inhibition; O75874; IDH1-R132H enzyme, NADPH consumption, diaphorase/resazurin fluorescence; Potency, µM (highest dose often 76.6 µM), for the others: top-dose activity change, negative = inhibition, most hits filed as inhibitors; actives 0.093% (n = 390,000); AID 602179; also: potency is read from the fitted curve at half-maximal effect; % is scaled to controls: 0 for no effect and ±100 for the full control effect; nearly all actives have a fitted effect of over 65% in size
Target sequence (O75874 whole entry R132H, stated change not applied): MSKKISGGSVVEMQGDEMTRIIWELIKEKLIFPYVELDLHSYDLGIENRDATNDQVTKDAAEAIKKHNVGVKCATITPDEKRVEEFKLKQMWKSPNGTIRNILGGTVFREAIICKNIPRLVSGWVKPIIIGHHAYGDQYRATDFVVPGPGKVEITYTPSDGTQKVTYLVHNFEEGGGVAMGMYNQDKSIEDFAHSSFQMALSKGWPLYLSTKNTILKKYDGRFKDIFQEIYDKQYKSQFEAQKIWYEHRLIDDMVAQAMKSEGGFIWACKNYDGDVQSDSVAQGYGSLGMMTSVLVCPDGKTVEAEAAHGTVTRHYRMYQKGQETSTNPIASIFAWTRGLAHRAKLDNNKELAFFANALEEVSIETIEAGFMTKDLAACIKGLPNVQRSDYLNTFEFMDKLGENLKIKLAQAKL
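IDH1-R132H (0.5 ug/mL dispensed) in pH 7.5 Tris buffer was preincubated 30 min with compound, then given a substrate mix of 0.016 mM NADPH and 2 mM alpha-KG for 80 min at room temperature; remaining NADPH was read by diaphorase/resazurin fluorescence.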
Nrf2 block: Nrf2 pathway inhibition. AID 504444. A549 ARE-Fluc reporter, luciferase luminescence, 18-24 h. Potency, µM (doses to about 46 µM), for the others: top-dose activity change, negative = inhibition, most hits filed as inhibitors. actives 2.1% (n = 360,000); also: potency is read from the fitted curve at half-maximal effect; % is scaled to controls: 0 for no effect and ±100 for the full control effect; nearly all actives have a fitted effect of over 60% in size
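Two sequential reads on A549 ARE_Fluc cells exposed to compound for 18-24 h: a CellTiter-Fluor fluorescence read for viability, then a luciferase luminescence read for Nrf2/ARE activity.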
A549 tox: counter-screen for Nrf2 inhibitors: cytotoxicity in A549 cells | Potency, µM (top dose mostly 46 µM), without a hit: at the top dose activity change, negative = cytotoxicity, most hits filed as inhibitors | actives 0.16% (n = 390,000) | A549 ARE-Fluc cells, CellTiter-Fluor viability, 18-24 h; also: potency is read from the fitted curve at half-maximal effect; % is scaled to controls: 0 for no effect and ±100 for the full control effect
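A549 ARE-Fluc cells in 5% FBS OPTI-MEM, 5000 cells/well, rested 2 h then exposed to compounds in concentration-response for 18-24 h at 37 °C. Viability by CellTiter-Fluor fluorescence (Ex 405/Em 525) after 30 min; luciferase luminescence (BugLite, 15 min, RT) read afterwards.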
* marks the source's active call; other numbers are inactive results. Shown are actives, neighbours in structure and some others; about 2.3% of the full set was active somewhere. Unless noted, calls follow the shape of the dose curve; as a rule, active = well fitted curve in the direction sought with a large enough effect; inconclusive = small, poorly fitted or top-dose-only effect, or another doubt; inactive = no such curve, though single readings can be large; an effect the other way counts as inactive or inconclusive.

How did O=C(N/N=C/c1cccn1-c1ccc([N+](=O)[O-])cc1)c1cccnc1 do in these assays?
Nrf2 activator: -0.5%; Apoferritin bind: -10.9%; Giardia killer: -9.7; IDH1 R132H inh: 4.0%; Nrf2 block: 18.4µM*; A549 tox: inconclusive

Results for COCC1CCCCN1C(=O)c1cc(COc2ccc3ncccc3c2)on1 (configuration not stated) ?
Nrf2 activator: 0.2%; Apoferritin bind: -6.2%; Giardia killer: 9.7; IDH1 R132H inh: -5.5%; Nrf2 block: inconclusive; A549 tox: -6.6%

How did CCn1c(=O)c2sccc2n2c(CCCC(=O)Nc3ccc(C)cc3)nnc12 do in these assays?
Nrf2 activator: -0.2%; Apoferritin bind: -5.6%; IDH1 R132H inh: 10.5%; Nrf2 block: inconclusive; A549 tox: 0.0%

How did Nc1ccc(Cn2ccc3c4c(N)nc(N)nc4ccc32)cc1 do in these assays?
Nrf2 activator: 16.9%; Giardia killer: -6.8; IDH1 R132H inh: -1.9%; Nrf2 block: 0.82µM*; A549 tox: -15.4%

What do the screens show for `NC(N)=NCCC[C@H](NC(=O)[C@H](Cc1ccccc1)NC(=O)[C@@H]1CCCN1C(=O)[C@H](CO)NC(=O)[C@H](Cc1ccccc1)NC(=O)CNC(=O)[C@@H]1CCCN1C(=O)[C@@H]1CCCN1C(=O)[C@@H](N)CCCN=C(N)N)C(=O)O`?
Apoferritin bind: -5.5%

How did CC(C)Cc1ccc(C(C)/C=C2/CCC(CN3CCCCC3)C2=O)cc1 (configuration not stated) do in these assays?
Nrf2 activator: 12.6µM*; Giardia killer: -19.3; IDH1 R132H inh: -1.4%; Nrf2 block: -8.0%; A549 tox: 17.0%

How did OC(c1ccc(OCc2ccccc2)cc1)c1nnc(-c2ccccc2)o1 (configuration not stated) do in these assays?
Nrf2 activator: -0.1%; Apoferritin bind: inconclusive; Giardia killer: 21.7; IDH1 R132H inh: 2.4%; Nrf2 block: 16.4µM*; A549 tox: -18.4%

How did CCCC[C@H]1C[C@@H]1[C@@H]1N(P(=O)(c2ccccc2)c2ccccc2)C[C@@](O)(c2ccccc2)CC12CC2 do in these assays?
Apoferritin bind: 35.8%

What do the screens show for `O=C1C(=C(c2ccccc2)c2ccccc2)Nc2ccccc21`?
Nrf2 activator: 12.6µM*; Apoferritin bind: -20.6%; Giardia killer: -8.3; IDH1 R132H inh: -0.8%; Nrf2 block: inconclusive; A549 tox: inconclusive

What do the screens show for `COc1ccc(CCNc2ncnc3nc[nH]c23)cc1`?
Giardia killer: -18.0; Nrf2 block: 14.6µM*; A549 tox: -1.0%

Results for CCN(CC)S(=O)(=O)c1cc(NC(=O)C2CCN(c3ncnc4sc(C)c(C)c34)CC2)ccc1Cl ?
Nrf2 activator: 2.9%; Giardia killer: 6.4; IDH1 R132H inh: 1.3%; Nrf2 block: 11.6µM*; A549 tox: inconclusive

How did COc1ccccc1NC(=O)C(=O)N/N=C/c1cccs1 do in these assays?
Nrf2 activator: 11.2µM*; Apoferritin bind: -16.8%; Giardia killer: 13.3; IDH1 R132H inh: 2.3%; Nrf2 block: inconclusive; A549 tox: 7.8%

How did O=C(c1cc(C2CC2)nc2ccc(Br)cc12)N1N=C(C(F)F)CC1(O)C(F)F (configuration not stated) do in these assays?
Nrf2 activator: -1.5%; Apoferritin bind: -16.7%; Giardia killer: 12.4; IDH1 R132H inh: 3.7%; Nrf2 block: 18.4µM*; A549 tox: inconclusive

What do the screens show for `COc1ccccc1Cc1c(C2CCCCC2)nc2c3ccccc3ccn12`?
Nrf2 activator: 10.3%

What do the screens show for `CCc1ccc(NC(=O)c2ccc(CN3CC(=O)N4CCCCC4C3=O)cc2)cc1` (configuration not stated)?
Nrf2 activator: 5.0%; Apoferritin bind: -11.0%; IDH1 R132H inh: -25.1%; Nrf2 block: 3.4%; A549 tox: 6.4%
